We go through 7 molecules from PubChem BioAssay (NCATS).

A short description of assay [1]: AP1 Signaling Pathway (AID 357).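 Further: ME-180 reporter cells stimulated with EGF at its EC50 level; on the % scale 0 is the no-effect control and ±100 the full control effect.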 An outline of the steps: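 In this screen, ME-180 cells in Opti-MEM with 0.5% dialyzed FBS received EC50 EGF and compound titrations for 5 h. AP-1 reporter beta-lactamase was detected via CCF4 ratio, giving AC50 for positive and negative modulators.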
Assay [2] addresses Cytochrome P450 1A2 (Homo sapiens) (UniProt P05177). Nature of the assay: p450-cyp1a2 (AID 410; calls by dose curve; further: potency means the concentration at half of the fitted maximal effect;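 on activity change, negative = inhibition: -100% = full effect of reference inhibitor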). An outline of the steps: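 20nM CYP1A2, 100uM Luciferin-ME (=Km), 100mM KPO4; cpd 10 min RT; +NADPH regen, 60 min RT; stop/detect 20 min; luminescence. Normalized to furafylline 57 uM = full inhibition.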
The nature of assay [3]: NFAT Signaling Pathway (AID 444).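 Further: carbachol stimulus at about its EC50 of 1 µM final; on the % scale 0 is the no-effect control and ±100 the full control effect.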 As to conditions: Jurkat NFAT-bla M1, carbachol, beta-lactamase ratio, 5 h; at 17.2 µM (top of the series) unless noted. The gist of the method: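 Jurkat cells with NFAT-driven β-lactamase reporter and co-expressed M1 receptor, stimulated with carbachol (final 1 uM, ~EC50), compound titration, 5 h at 37 °C. CCF4 loaded 1 h at RT; 460/530 nm ratio gave %activity and AC50.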

Assay [4] is described as follows: Stat Signaling Pathway (AID 446).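 Further: ME-180 cervical cancer cells given 40 pM IL-6 alongside compound; SIE-controlled beta-lactamase reporter measured as 460/530 nm FRET emission ratio; on the % scale 0 is the no-effect control and ±100 the full control effect.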 The gist of the method: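 Compound effects on IL-6-induced STAT reporter activity were measured in ME-180 cells. After overnight culture, cells were co-treated with 40 pM IL-6 for 5 hrs before beta-lactamase substrate loading at room temperature.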
The target of assay [5] is Glucocorticoid receptor (Homo sapiens) (UniProt P04150). Nature of the assay: GR-GFP Redistribution (AID 450;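 active means compounds whose dose series gives a full or clear partial fitted curve of increased nuclear translocation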; further: potency means the concentration at half of the fitted maximal effect). The following applies: U2OS GR-GFP nuclear translocation, laser cytometry, 2 h.
Sequence of Glucocorticoid receptor (Homo sapiens) (P04150 whole entry, looked up, the tested form may be a part): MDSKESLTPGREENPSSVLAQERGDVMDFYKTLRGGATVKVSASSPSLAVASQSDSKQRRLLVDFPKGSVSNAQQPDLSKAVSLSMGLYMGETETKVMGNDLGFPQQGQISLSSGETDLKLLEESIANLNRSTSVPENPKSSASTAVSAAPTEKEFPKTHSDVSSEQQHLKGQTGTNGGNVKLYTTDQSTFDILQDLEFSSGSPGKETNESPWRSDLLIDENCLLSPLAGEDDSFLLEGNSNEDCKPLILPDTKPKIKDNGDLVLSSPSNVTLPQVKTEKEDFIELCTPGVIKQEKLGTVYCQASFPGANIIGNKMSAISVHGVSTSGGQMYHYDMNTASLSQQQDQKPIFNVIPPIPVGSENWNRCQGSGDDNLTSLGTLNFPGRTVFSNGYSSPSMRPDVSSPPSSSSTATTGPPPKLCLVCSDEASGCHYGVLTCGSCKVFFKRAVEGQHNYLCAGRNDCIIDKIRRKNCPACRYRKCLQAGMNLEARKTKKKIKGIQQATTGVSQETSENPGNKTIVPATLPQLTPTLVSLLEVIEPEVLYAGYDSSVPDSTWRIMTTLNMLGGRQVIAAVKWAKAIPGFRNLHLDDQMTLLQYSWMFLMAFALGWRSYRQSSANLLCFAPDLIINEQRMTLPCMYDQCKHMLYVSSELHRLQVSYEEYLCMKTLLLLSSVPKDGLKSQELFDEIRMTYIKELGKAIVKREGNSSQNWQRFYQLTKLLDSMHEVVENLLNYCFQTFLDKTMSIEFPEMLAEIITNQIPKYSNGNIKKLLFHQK
Assay [6] deals with Mitogen-activated protein kinase 10 (Mus musculus) (UniProt Q61831). Nature of the assay: JNK3 AlphaScreen Assay (AID 530).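 Further: kinase came from lysate of stimulated human HepG2 cells; signal reports phosphorylation of biotinylated GST-cJun 1-79 at Ser73 with 10 µM ATP; on the % scale 0 is the no-effect control and ±100 the full control effect.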 An outline of the steps:
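HepG2 lysate (IL-1b/TNFa pre-activated) + biotin-GST-cJun 1-79 + anti-pSer73 cJun; cpd titration, 15 min RT; ATP 10 uM start; Tris pH 7.6, MgCl2, DTT, vanadate; beads in EDTA buffer; AlphaScreen.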
(Bead proximity is the source of the signal in Alpha formats.)

Assay [7] addresses 3',5'-cyclic-AMP phosphodiesterase 4B (Homo sapiens) (UniProt Q07343). The assay can be described thus: qHTS Assay for Inhibitors of PDE-IV (AID 607; active means well fitted activation curve with a large enough effect in the main read-out, with a control signal flat, not every such curve was filed as active; further: % of control where 0% means no effect). An outline of the steps:
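ACTOne HEK293 cells carry a modified cAMP-gated CNG channel and express endogenous PDE4; plated 1000 cells/well, compounds up to 22.9 uM final. Membrane-potential dye fluorescence (ex 535/em 590) was read; parental cells received 10 uM forskolin + 100 uM RO 20-1724.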

Assay [8] in a line: qHTS Assay for Lipid Storage Modulators (AID 1519; calls by dose curve). The following applies: Drosophila S3 cells, BODIPY lipid droplet/cell ratio, laser cytometry, cells loaded with oleic acid; for activity change, negative = inhibition: at 25.7 µM (top of the series). An outline of the steps:
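Cells seeded at 5,000 per well were treated with compounds over a concentration series and loaded with oleic acid (400 uM, as added). Lipid droplet fluorescence (488 nm excitation, 500-530 nm channel) was read by laser-scanning cytometry and normalized to 20 uM Triacsin C.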

Assay [9] deals with Ubiquitin carboxyl-terminal hydrolase 1 (Homo sapiens) (UniProt O94782). Nature of the assay: Inhibitors of USP1/UAF1: Pilot qHTS (AID 504865; active means well fitted curve in the direction sought with a large enough effect; an effect the other way counts as inactive or inconclusive;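 further: rhodamine fluorescence freed from ubiquitin-rhodamine substrate followed over time; top concentration of the series differs between compounds; on the % scale 0 is the no-effect control and ±100 the full control effect; nearly all actives have a fitted effect of over 35% in size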). An outline of the steps:
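Kinetic fluorescence assay: 1nM USP1/UAF1, 15 min compound preincubation, then 150nM Ub-Rho; 480/540 nm.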
On the technique in general: Quantitative high-throughput screening tests each substance at several concentrations.

The target in assay [10] is Glucocorticoid receptor (Homo sapiens) (UniProt P04150). Nature of the assay: GR-EFC Redistribution (AID 451; calls by dose curve; further: potency means the concentration at half of the fitted maximal effect). The following applies: CHO-K1 GR-EFC translocation, beta-gal luminescence, 2 h. The gist of the method:
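CHO-K1 cells expressing nuclear EA and GR-ED fragments of b-gal; compounds titrated up to 46 uM final, 2 h at 37 C. GR nuclear translocation read as complemented b-gal luminescence after 1 h RT detection.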

Assay [11] in a line: S16 Schwann cell viability assay (CellTiter-Glo assay) (AID 624031; active means well fitted curve in the direction sought with a large enough effect; an effect the other way counts as inactive or inconclusive;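 further: cellular ATP luminescence as a viability measure; plate controls were DMSO-treated cells for no effect and cell-free wells for full effect; nearly all actives have a fitted effect of over 70% in size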). The gist of the method:
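Luminescent ATP read-out (CellTiter-Glo) after 24 h compound exposure of native S16 rat Schwann cells at 37 °C. Signals were normalized between cell-free wells and DMSO-treated cells, set as 0% activity.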
Background: Cellular ATP, detected with luciferase, serves as a proxy for viable cell number.

A short description of assay [12]: S16 Schwann cell PMP22 intronic element firefly luciferase assay (AID 624032; active means well fitted curve in the direction sought with a large enough effect; an effect the other way counts as inactive or inconclusive;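 further: plate controls were DMSO for no effect and PTC124 positive control mean for full effect; nearly all actives have a fitted effect of over 30% in size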). An outline of the steps: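 Rat S16 Schwann cells stably carrying firefly luciferase driven by a PMP22 intronic element, in 10% FBS, treated 24 h at 37 C. ONE-Glo luminescence normalized to PTC124 control and DMSO (0%); curves classed by r2, magnitude and activity.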
The nature of assay [13]: qHTS profiling for inhibitors of Plasmodium falciparum proliferation (AID 504749; active means well fitted curve in the direction sought with a large enough effect; an effect the other way counts as inactive or inconclusive;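 further: 0% = DMSO vehicle and full inhibition = artemisinin control; nearly all actives have a fitted effect of over 60% in size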). As to conditions: P. falciparum in erythrocytes, SYBR Green DNA, 72 h, at 12.8 µM (top of the series). The gist of the method:
(§1)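 SYBR Green fluorescence (ex 485 nm, em 535 nm) reports parasite DNA after 72 h compound exposure of infected red cells at 0.3% parasitemia, 2.5% hematocrit; signal normalized to 0.29 uM artemisinin and vehicle wells.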

The next assay relates to 3D7. The description is as above. As to conditions: P. falciparum in erythrocytes, SYBR Green DNA, 72 h; series mostly up to 12.8 µM. The gist of the method: as §1
For a further assay, the system named is AS120. Described as above. The following applies: P. falciparum in erythrocytes, SYBR Green DNA, 72 h; series mostly up to 12.8 µM. An outline of the steps: as §1
The subject of a further assay is ATS189. Described as above. As to conditions: P. falciparum in erythrocytes, SYBR Green DNA, 72 h; series mostly up to 12.8 µM. An outline of the steps: as §1
Another assay relates to CP217. The assay is described as above. As to conditions: P. falciparum in erythrocytes, SYBR Green DNA, 72 h; series mostly up to 12.8 µM. The gist of the method:
as §1

Another assay has as its system CP247. The description is as above. The following applies: P. falciparum in erythrocytes, SYBR Green DNA, 72 h; series mostly up to 12.8 µM. The gist of the method:
as §1

The next assay has as its system CP250. The assay is described as above. The following applies: P. falciparum in erythrocytes, SYBR Green DNA, 72 h; series mostly up to 12.8 µM. The gist of the method:
as §1

For another assay, the system named is SC27B. The assay is described as above. As to conditions: P. falciparum in erythrocytes, SYBR Green DNA, 72 h; series mostly up to 12.8 µM. The gist of the method:
as §1

Setting [14] is: measured here: cell count channel max response.
[15] abbreviates: measured here: lipid channel max response.

The structures appear in SMILES notation. Results filed as inconclusive are left out. Active and inactive are the calls of the source. Unless noted, the call rests on the fitted dose curve; in most records, active means well fitted curve in either direction with a large enough effect (not every such curve was filed as active); inconclusive means small, poorly fitted or top-dose-only effect, or another doubt; inactive means flat fitted curve, though single readings scatter.

Sequence of Ubiquitin carboxyl-terminal hydrolase 1 (Homo sapiens) (O94782 whole entry, looked up): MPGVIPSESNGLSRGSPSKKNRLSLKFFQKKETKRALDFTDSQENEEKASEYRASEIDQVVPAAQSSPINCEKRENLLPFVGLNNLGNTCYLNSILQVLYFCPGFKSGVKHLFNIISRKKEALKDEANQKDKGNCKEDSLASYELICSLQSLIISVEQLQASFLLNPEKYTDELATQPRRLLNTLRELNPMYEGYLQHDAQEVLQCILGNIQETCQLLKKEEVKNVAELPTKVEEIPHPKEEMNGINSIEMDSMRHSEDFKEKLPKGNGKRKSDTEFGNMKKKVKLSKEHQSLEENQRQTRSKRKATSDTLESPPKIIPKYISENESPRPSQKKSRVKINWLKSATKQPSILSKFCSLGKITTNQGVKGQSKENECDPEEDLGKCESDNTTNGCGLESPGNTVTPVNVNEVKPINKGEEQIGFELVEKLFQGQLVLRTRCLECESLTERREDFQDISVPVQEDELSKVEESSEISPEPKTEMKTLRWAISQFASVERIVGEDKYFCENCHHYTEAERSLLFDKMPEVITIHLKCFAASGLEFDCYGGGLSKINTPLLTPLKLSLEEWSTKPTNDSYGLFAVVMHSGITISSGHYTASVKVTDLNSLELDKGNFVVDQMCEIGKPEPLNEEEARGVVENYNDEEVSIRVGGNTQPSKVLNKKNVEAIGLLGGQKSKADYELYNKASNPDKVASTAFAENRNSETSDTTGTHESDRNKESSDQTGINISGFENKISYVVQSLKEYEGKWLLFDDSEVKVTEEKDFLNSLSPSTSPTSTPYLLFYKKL
Sequence of Cytochrome P450 1A2 (Homo sapiens) (P05177 whole entry, looked up): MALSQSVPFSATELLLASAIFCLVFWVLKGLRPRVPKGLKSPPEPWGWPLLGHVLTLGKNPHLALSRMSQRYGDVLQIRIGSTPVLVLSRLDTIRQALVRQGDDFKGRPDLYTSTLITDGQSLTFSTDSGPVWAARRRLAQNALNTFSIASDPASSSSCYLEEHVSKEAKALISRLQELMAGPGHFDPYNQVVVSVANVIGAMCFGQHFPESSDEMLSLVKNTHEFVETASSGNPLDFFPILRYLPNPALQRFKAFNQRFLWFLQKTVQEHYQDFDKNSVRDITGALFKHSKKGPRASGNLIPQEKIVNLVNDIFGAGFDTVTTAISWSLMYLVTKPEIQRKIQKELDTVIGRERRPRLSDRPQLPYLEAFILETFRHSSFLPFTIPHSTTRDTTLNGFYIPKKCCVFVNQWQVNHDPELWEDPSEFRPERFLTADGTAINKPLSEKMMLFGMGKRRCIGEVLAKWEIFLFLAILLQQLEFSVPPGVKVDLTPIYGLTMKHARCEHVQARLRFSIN
Sequence of 3',5'-cyclic-AMP phosphodiesterase 4B (Homo sapiens) (Q07343 whole entry, looked up): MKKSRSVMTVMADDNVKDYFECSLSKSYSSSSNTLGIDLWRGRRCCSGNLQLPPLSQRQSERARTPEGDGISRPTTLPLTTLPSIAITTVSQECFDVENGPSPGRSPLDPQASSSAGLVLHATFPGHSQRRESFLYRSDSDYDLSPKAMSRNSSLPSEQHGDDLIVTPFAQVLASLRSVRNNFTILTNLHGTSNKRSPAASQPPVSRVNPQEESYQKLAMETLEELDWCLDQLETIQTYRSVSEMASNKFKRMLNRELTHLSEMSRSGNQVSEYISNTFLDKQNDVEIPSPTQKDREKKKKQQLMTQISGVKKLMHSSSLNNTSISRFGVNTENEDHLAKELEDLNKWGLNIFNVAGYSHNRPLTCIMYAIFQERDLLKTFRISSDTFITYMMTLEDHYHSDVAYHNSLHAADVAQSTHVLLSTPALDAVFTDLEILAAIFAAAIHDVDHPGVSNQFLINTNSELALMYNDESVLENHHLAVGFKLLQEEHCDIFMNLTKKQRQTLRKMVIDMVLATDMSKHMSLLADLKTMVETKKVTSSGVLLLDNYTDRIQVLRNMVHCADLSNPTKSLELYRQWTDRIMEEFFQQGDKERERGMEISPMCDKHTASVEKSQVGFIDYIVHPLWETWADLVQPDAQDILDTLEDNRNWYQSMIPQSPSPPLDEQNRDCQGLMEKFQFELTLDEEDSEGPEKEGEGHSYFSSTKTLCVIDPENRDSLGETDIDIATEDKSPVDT

As for `O=C(O)[C@@H]1CCCNC1`, the call in assay [1], in [4] and in assay [7] was inactive. Further, the Potency entry in assay [2], in assay [6] and in assay [9] was “inactive” each time. The activity change, negative = inhibition in assay [3] was -10.3% (inactive); in assay [8], -1.28% (inactive). For the same molecule, the Potency in assay [5] is > 20.6 µM (inactive). Moreover, the max response was -8.86% in assay [8] (setting [14]) and -11.3% in assay [8] (setting [15]).

As for `CN(C)c1ccc(O)c2c1C[C@H]1C[C@H]3[C@@H](N(C)C)C(=O)C(C(N)=O)=C(O)[C@]3(O)C(=O)C1=C2O`, the call in assay [1], in assay [4] and in [7] was inactive. Besides, the Potency entry in assay [2] and in assay [6] was “inactive” each time. Moreover, the activity change, negative = inhibition in [3] is 12.2% (inactive); in assay [8], -0.929% (inactive). Further, the Potency in assay [5] and in assay [10] was > 20.6 µM (inactive) throughout. Moreover, the max response in [8] (setting [14]) is 2.32%; in assay [8] (setting [15]), 0.719%.

`CN[C@]1(C)[C@H]2CC[C@@H](C2)C1(C)C`: the outcome in [1], in [4] and in assay [7] was inactive. In addition, the Potency result in assay [2] and in assay [6] was “inactive” in each case. Moreover, the activity change, negative = inhibition in assay [3] was -19.7% (inactive); in assay [8] it was -3.7% (inactive). Further, the Potency in [5] and in [10] was > 20.6 µM (inactive) in each case. Besides, the max response is -12.2% in [8] (setting [14]) and -14.5% in assay [8] (setting [15]).

Take `C[C@@]12CC[C@@H]3c4ccc(O)cc4CC[C@H]3[C@H]1C[C@@H](O)[C@H]2O`: the outcome in [1], in assay [4] and in [7] was inactive. Also, the Potency entry in assay [2], in assay [6] and in assay [9] was “inactive” in each case. The activity change, negative = inhibition in [3] was -13% (inactive); in [8], -1.89% (inactive). Also, the Potency in assay [5] was > 20.6 µM (inactive). Moreover, the results for the max response in assay [8] (setting [14]) and in assay [8] (setting [15]) were -5.07% and -7.07%, respectively.

In the case of `CS(=O)(=O)c1ccc([C@H](O)[C@H](CO)NC(=O)C(Cl)Cl)cc1`, the molecule was classed as inactive in assay [1], in assay [4], in [7] and in assay [11]. Also, the Potency result (in assay [2]; in assay [6]; in assay [9]; in assay [12]; in the assay with 3D7; in the assay on AS120) was “inactive” throughout. In addition, the Potency entry with ATS189, with CP217, in the assay with CP247, in the assay on CP250 and in the assay on SC27B was “inactive” each time. Further, the activity change, negative = inhibition in [3] was 1.44% (inactive); in [8], -0.717% (inactive). In addition, the Potency in [10] was > 20.6 µM (inactive). Besides, the results for the max response in assay [8] (setting [14]) and in [8] (setting [15]) were 3.5% and 5.27%, respectively. Further, the figures for the activity, negative = inhibition in assay [13] (parasite line A) and in assay [13] (parasite line B) were -20.3% (inactive) and -19.1% (inactive), respectively.

Regarding `Cc1nccn1C[C@@H]1CCc2c(c3ccccc3n2C)C1=O`, the outcome in [1], in assay [4] and in assay [7] was inactive. In addition, the Potency in [2] was 3.98 µM (active); in assay [10], > 20.6 µM (inactive). Also, the activity change, negative = inhibition in assay [3] is -26.8% (inactive); in [8], -8.25% (inactive). The Potency result in assay [6] and in assay [9] was “inactive” throughout. In addition, the max response in [8] (setting [14]) is -10%; in assay [8] (setting [15]), -16.3%.

Take `C[N+]1(C)C[C@@H](O)C[C@@H]1C(=O)[O-]`: the molecule was classed as inactive in assay [1], in assay [4] and in assay [7]. Besides, the Potency result in assay [2], in assay [6] and in assay [9] was “inactive” throughout. Moreover, the values for the activity change, negative = inhibition in assay [3] and in assay [8] were -11.1% (inactive) and -1.53% (inactive), respectively. In addition, the Potency in assay [5] was > 20.6 µM (inactive). Moreover, the values for the max response in assay [8] (setting [14]) and in assay [8] (setting [15]) were -1.48% and -3.42%, respectively.
